Measurements reported in PubChem BioAssay (NCATS).
Results filed as inconclusive are left out. Entries that show only a call come without a potency. Calls of active or inactive are those of the source. The call rests on the fitted dose curve; in most records, active means well fitted inhibition curve with a large enough effect; inconclusive means small, poorly fitted or top-dose-only effect; inactive means no such curve, though single readings can be large or run the other way. Where a SMILES comes first, the peptide text is derived from it. [ ]: non-standard residue; d: D form. dPhe(4-Cl) = N[C@H](Cc1ccc(Cl)cc1)C(=O)O; d2Nal = N[C@H](Cc1ccc2ccccc2c1)C(=O)O; dCit = NC(=O)NCCC[C@@H](N)C(=O)O; d3Pal = N[C@H](Cc1cccnc1)C(=O)O

Tested on: Zika virus NS2B-NS3 protease (unlinked complex)
Assay: Primary screen GU Rhodamine qHTS for Zika virus inhibitors: Unlinked NS2B-NS3 protease assay (AID 1347159); further: nearly all actives have a fitted effect of over 60% in size
Details: Recombinant ZIKV NS2B-NS3 protease, Rhodamine110 substrate fluorescence; series mostly up to 107 µM
Procedure, shortened: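 Buffer 10 mM Tris-HCl pH 8.0, 0.01% Tween 20. Unlinked protease 25 nM; compound preincubation 15 min, RT, protected from light. Substrate Rhod110, 1.5 microM; ~15% conversion in 15 min.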
Potency means the concentration at half of the fitted maximal effect.

Row | Compound | Potency
1 | COc1ccc(C2COc3cc(O)ccc3C2)c(O)c1 (stereo not drawn) | inactive
2 | COc1c/c(=C2\C=c3ccccc3=N2)[nH]/c1=C\c1[nH]c(C)cc1C | inactive
3 | C=C[C@H]1C(O[C@@H]2O[C@H](CO)[C@@H](O)[C@H](O)[C@H]2O)OC=C2C(=O)N3CCc4c([nH]c5ccccc45)[C@H]3C[C@H]21 (stereo partly drawn) | inactive
4 | CC(=O)N[C@H](Cc1ccc2ccccc2c1)C(=O)N[C@H](Cc1ccc(Cl)cc1)C(=O)N[C@H](Cc1cccnc1)C(=O)N[C@@H](CO)C(=O)N[C@@H](Cc1ccc(O)cc1)C(=O)N[C@H](CCCNC(N)=O)C(=O)N[C@@H](CC(C)C)C(=O)N[C@@H](CCCN=C(N)N)C(=O)N1CCC[C@H]1C(=O)N[C@H](C)C(N)=O (Ac-[d2Nal][dPhe(4-Cl)][d3Pal]SY[dCit]LRP[dA]-NH2) | inactive
5 | C[C@H]1Oc2cc(cnc2N)-c2c(nn(C)c2C#N)CN(C)C(=O)c2ccc(F)cc21 | inactive
6 | O=C(CN1C(=O)C2(CCCC2)NCC1c1cc(F)cc(F)c1)Nc1ccc2c(c1)CC1(C2)C(=O)Nc2ncccc21 (stereo not drawn) | inactive
7 | COc1nc2sc(C(=O)NC3CC3)c(N)c2c(C)c1Cl | inactive
8 | CC1=C2C[C@H]3O[C@@]3(C)CCC3O[C@@]3(C)C[C@@]2(O)OC1=O (stereo partly drawn) | inactive
9 | C=C1[C@@H]2CC[C@@H]3[C@@](CCC4C(C(=O)O)(C(=O)O)C[C@@H](O[C@@H]5O[C@H](CO)[C@@H](O)[C@H](O)[C@H]5OC(=O)CC(C)C)C[C@]43C)(C2)[C@H]1O (stereo partly drawn) | inactive
10 | CCS(=O)(=O)N1CCN(c2ccc(Nc3ncc(C(N)=O)c(NC4CC4)n3)cc2)CC1 | inactive
11 | COC(C(=O)N1Cc2[nH]nc(NC(=O)c3ccc(N4CCN(C)CC4)cc3)c2C1)c1ccccc1 (stereo not drawn) | inactive
12 | Cn1c(=O)n(-c2ccc(C(C)(C)C#N)cc2)c2c3cc(C#Cc4cccnc4)ccc3ncc21 | inactive
13 | C#CCN(Cc1cc2c(=O)n(C)c(CN3CCN(C)CC3)nc2cc1Cl)c1ccc(C(=O)NCc2cccnc2)cc1 | inactive
14 | CN(C)c1nc(NC2CCC(NC(=O)c3ccc(F)c(F)c3)CC2)nc2ccccc12 (stereo not drawn) | inactive
15 | C[C@]12C=C[C@@]3(CCC4[C@](C)(CO)CCC[C@@]4(C)C3CC1)C2 (stereo partly drawn) | 22.4 µM (active)
16 | CN(c1ccccc1CNc1nc(Nc2ccc3c(c2)CC(=O)N3)ncc1C(F)(F)F)S(C)(=O)=O | inactive
17 | CCC1C(=O)OC23C=C[C@@H]4C(C(=O)O)=CO[C@H](O[C@@H]12)[C@@H]43 (stereo partly drawn) | inactive

Row | Compound | Potency
18 | C=CC(=O)Nc1cc(Nc2nccc(-c3c[nH]c4ccccc34)n2)c(OC)cc1N(C)CCN(C)C | inactive
19 | NC(=O)c1cccc(-c2cc(OC(=O)NC3CCCCC3)ccc2O)c1 | inactive
20 | CC(Oc1ccc2[nH]nc(/C=C/c3cnn(CCO)c3)c2c1)c1c(Cl)cncc1Cl (stereo not drawn) | inactive
21 | COc1ccc(CCO[C@@H]2CCCC[C@H]2N2CC[C@@H](O)C2)cc1OC | inactive
22 | O=C(CC1C(=O)Nc2ccccc21)OC[C@H]1O[C@@H](OCCc2ccc(O)cc2)[C@H](O)[C@@H](O)[C@@H]1O (stereo partly drawn) | inactive
23 | O=C(NCc1ccc(S(=O)(=O)c2cc(F)cc(F)c2)cc1)c1ccc2nccn2c1 | inactive
24 | CC(C)(C)c1ccc(S(=O)(=O)NCc2ccc(C(=O)Nc3cccnc3)cc2)cc1 | inactive
25 | C=CC(C)(C)C12C=C(OC)C(=O)N3C(C(C)C)C(=O)NC31N(OC)c1ccccc12 (stereo not drawn) | inactive
26 | CC1C(=O)OCC2=CCN3CCC(OC(=O)C(C)(O)C1(C)O)C23 (stereo not drawn) | inactive
27 | NCc1c[nH]c(=S)n1[C@@H]1CCc2c(F)cc(F)cc2C1 | inactive
28 | COc1cc2c(NC3CCN(CC4CCCCC4)CC3)nc(N3CCCN(C(C)C)CC3)nc2cc1OCCCN1CCCCC1 | inactive
29 | CC(=O)N1CCN(Cc2ccc([C@H](C)Nc3nccc(N4C(=O)OC[C@@H]4C(C)C)n3)cc2)CC1 | inactive
30 | CC(O)/C=C/C1(O)C(C)C(O[C@@H]2O[C@H](CO)[C@@H](O)[C@H](O)[C@H]2O)C(O)CC1(C)C (stereo partly drawn) | inactive
31 | COC(=O)C1=CO[C@@H](O[C@@H]2O[C@H](CO)[C@@H](O)[C@H](O)[C@H]2O)[C@H]2[C@@H]1C=C[C@@]21C=C([C@H](C)O)C(=O)O1 | inactive
32 | C[C@H](C(=O)NC1CCCC1)N(C(=O)Cn1nnc(-c2ccc3c(c2)OCO3)n1)C1CCCCC1 | inactive
33 | COc1ccc(CC2NCCc3c2[nH]c2ccc(C)cc32)cc1OC (stereo not drawn) | inactive
